# Results reported in the supplement of paper PMC11732987, “Enantioselective OTUD7B fragment discovery through chemoproteomics screening and high-throughput optimisation” (Communications Chemistry, 2025).
# A number with no mark means an inactive call.
# Key:
# Assay in all cases: log2 ratio of Biotin-Ahx-Ub-VS probe labelling (fragment/DMSO); higher = less target engagement (more negative = stronger competition), active = hit call of the paper (q ≤ 0.05, log2 ratio ≤ -1)
# Details in all cases: compound concentration: 200 uM; treatment time: 3 h
# [1] = compound: CC(C)CN(C1CC1)C(=O)CCl
# Procedure, shortened: (§1)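 Triplicate samples of HEK293T lysate, 495 µg each, received fragment at 200 µM or vehicle for 3 h, followed by Biotin-Ahx-Ub-VS (0.5 µM final) for 1 h. After NeutrAvidin enrichment of labelled DUBs and LysC/trypsin digestion, peptides were run by diaPASEF LC-MS/MS. The values are average log2 fragment/vehicle ratios from global-median-normalised Spectronaut label-free quantities, tested by unpaired t-test on proteins having ≥2 unique peptides.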
# [2] = compound: CC(NC(=O)CCl)c1cccs1
# Procedure, shortened: as §1
# [3] = compound: CC1CCCCC1NC(=O)CCl
# Procedure, shortened: as §1
# [4] = compound: CC1CCCCN1C(=O)CCl
# Procedure, shortened: as §1
# [5] = compound: CC1CN(CC(C)O1)C(=O)CCl
# Procedure, shortened: as §1
# [6] = compound: CN(C1CCCCC1)C(=O)CCl
# Procedure, shortened: as §1
# [7] = compound: Cc1cc(NC(=O)CCl)no1
# Procedure, shortened: as §1
# [8] = compound: Cc1cccc(NC(=O)CCl)c1
# Procedure, shortened: as §1
# [9] = compound: Cc1nc(NC(=O)CCl)sc1C
# Procedure, shortened: as §1
# [10] = compound: Cc1nnc(NC(=O)CCl)s1
# Procedure, shortened: as §1
# [11] = compound: Cl.Cc1ncsc1CNC(=O)CCl
# Procedure, shortened: as §1
# [12] = compound: ClCC(=O)N1CCCCCCC1
# Procedure, shortened: as §1
# [13] = compound: ClCC(=O)NC1(CCCC1)C#N
# Procedure, shortened: as §1
# [14] = compound: ClCC(=O)NCC1CCC1
# Procedure, shortened: as §1
# [15] = compound: ClCC(=O)NCC1CCCO1
# Procedure, shortened: as §1
# [16] = compound: ClCC(=O)NCc1ccco1
# Procedure, shortened: as §1
# [17] = compound: ClCC(=O)Nc1cccc(Cl)c1
# Procedure, shortened: as §1
# [18] = compound: ClCC(=O)NC(C1CC1)C1CC1
# Procedure, shortened: as §1
# UniProt O00487, sequence (O00487 whole entry): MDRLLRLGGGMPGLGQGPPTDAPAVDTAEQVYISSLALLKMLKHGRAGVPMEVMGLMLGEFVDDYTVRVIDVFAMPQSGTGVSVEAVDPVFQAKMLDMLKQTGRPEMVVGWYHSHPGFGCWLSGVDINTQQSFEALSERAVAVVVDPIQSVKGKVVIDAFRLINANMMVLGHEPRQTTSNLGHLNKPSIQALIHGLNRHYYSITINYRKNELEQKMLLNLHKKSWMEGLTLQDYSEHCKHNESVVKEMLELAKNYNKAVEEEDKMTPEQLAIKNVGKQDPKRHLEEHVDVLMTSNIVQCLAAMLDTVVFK
# UniProt O15372, sequence (O15372 whole entry): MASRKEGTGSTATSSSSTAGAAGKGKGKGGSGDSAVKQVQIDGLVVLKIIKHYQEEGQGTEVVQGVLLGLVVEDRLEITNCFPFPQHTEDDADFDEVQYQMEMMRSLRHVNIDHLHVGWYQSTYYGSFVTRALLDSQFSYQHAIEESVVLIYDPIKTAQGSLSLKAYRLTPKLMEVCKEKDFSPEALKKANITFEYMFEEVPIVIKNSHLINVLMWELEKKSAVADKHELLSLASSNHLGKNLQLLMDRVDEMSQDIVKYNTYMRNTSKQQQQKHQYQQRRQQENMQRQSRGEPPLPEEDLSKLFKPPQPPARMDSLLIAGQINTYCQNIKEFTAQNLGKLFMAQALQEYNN
# UniProt Q53GS9, sequence (Q53GS9 whole entry): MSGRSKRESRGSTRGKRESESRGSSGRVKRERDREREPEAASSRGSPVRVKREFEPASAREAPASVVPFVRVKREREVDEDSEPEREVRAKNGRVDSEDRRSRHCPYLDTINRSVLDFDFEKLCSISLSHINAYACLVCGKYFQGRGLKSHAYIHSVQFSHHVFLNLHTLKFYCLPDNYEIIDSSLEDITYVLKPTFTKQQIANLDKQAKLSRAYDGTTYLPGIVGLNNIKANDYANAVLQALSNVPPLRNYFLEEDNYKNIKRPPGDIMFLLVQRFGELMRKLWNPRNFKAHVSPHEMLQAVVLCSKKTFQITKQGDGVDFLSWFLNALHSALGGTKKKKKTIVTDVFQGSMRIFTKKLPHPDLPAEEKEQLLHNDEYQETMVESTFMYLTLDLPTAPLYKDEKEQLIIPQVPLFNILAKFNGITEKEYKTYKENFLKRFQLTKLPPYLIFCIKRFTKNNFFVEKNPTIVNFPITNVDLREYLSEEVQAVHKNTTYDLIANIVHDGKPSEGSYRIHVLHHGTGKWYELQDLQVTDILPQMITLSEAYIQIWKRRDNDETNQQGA
# UniProt Q13107, sequence (Q13107 whole entry): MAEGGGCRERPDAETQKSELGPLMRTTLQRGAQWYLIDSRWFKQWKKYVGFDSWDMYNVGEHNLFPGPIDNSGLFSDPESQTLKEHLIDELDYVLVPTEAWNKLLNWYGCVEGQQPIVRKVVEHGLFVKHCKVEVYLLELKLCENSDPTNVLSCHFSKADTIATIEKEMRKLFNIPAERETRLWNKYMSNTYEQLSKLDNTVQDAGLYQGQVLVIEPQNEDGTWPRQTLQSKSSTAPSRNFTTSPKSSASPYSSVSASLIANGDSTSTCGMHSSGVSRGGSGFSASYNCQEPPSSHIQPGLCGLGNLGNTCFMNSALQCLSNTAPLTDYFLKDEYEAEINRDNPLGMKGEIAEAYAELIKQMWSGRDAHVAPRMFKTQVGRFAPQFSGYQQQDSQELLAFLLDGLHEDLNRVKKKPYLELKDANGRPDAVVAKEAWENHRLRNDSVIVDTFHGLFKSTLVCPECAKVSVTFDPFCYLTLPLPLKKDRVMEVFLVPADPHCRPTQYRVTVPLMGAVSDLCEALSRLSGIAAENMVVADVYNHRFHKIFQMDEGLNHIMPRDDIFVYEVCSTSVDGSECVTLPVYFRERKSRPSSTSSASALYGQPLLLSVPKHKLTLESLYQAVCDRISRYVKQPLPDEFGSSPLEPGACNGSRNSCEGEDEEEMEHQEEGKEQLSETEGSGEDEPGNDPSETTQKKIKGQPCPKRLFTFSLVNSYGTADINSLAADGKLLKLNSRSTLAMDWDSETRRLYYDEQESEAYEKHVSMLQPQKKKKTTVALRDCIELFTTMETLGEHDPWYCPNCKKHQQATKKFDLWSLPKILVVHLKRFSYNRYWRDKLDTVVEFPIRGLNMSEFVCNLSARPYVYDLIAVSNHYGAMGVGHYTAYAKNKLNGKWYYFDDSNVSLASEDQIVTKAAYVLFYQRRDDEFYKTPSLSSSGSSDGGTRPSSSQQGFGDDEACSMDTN
# UniProt Q8TE49, sequence (Q8TE49 whole entry): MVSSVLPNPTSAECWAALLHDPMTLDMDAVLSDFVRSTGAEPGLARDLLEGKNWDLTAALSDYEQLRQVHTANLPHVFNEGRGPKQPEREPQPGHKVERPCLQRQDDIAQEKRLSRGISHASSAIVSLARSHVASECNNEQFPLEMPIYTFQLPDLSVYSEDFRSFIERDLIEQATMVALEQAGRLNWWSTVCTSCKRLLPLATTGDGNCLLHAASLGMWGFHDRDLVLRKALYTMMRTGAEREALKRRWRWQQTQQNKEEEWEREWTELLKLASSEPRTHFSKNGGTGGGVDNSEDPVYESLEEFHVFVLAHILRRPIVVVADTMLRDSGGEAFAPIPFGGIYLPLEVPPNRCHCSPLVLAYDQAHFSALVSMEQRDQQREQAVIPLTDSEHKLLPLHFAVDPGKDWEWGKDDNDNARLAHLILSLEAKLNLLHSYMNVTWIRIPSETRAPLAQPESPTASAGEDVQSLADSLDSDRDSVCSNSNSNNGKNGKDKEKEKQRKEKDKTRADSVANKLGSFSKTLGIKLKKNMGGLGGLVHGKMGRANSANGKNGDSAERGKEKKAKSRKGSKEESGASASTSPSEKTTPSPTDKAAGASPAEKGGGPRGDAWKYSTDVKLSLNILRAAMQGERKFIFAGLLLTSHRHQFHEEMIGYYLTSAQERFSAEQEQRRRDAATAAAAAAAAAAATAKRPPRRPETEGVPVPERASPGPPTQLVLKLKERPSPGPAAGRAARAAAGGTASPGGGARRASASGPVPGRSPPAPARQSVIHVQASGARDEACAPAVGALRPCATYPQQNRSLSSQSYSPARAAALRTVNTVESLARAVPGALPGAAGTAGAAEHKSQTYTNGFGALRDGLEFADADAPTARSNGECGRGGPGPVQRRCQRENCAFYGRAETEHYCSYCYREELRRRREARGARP
# UniProt Q9UGI0, sequence (Q9UGI0 whole entry): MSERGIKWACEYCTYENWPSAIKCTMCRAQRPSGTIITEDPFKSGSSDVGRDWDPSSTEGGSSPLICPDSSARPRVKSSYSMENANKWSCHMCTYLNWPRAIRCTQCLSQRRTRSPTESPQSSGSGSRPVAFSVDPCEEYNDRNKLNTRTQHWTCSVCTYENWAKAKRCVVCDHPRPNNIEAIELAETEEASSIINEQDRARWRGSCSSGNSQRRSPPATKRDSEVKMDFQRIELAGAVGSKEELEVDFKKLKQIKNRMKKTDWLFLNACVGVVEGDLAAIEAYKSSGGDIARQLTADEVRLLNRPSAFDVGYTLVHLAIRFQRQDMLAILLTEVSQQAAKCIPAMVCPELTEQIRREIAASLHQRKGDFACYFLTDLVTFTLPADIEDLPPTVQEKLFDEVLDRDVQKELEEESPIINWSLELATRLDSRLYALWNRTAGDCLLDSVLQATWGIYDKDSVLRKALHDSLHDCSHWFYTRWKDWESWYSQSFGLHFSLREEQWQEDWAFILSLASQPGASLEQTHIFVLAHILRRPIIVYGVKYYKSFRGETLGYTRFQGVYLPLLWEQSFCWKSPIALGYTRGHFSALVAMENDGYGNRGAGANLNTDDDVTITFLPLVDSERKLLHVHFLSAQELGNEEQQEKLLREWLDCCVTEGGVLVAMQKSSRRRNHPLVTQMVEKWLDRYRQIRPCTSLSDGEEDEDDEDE
# UniProt Q86UV5, sequence (Q86UV5 whole entry): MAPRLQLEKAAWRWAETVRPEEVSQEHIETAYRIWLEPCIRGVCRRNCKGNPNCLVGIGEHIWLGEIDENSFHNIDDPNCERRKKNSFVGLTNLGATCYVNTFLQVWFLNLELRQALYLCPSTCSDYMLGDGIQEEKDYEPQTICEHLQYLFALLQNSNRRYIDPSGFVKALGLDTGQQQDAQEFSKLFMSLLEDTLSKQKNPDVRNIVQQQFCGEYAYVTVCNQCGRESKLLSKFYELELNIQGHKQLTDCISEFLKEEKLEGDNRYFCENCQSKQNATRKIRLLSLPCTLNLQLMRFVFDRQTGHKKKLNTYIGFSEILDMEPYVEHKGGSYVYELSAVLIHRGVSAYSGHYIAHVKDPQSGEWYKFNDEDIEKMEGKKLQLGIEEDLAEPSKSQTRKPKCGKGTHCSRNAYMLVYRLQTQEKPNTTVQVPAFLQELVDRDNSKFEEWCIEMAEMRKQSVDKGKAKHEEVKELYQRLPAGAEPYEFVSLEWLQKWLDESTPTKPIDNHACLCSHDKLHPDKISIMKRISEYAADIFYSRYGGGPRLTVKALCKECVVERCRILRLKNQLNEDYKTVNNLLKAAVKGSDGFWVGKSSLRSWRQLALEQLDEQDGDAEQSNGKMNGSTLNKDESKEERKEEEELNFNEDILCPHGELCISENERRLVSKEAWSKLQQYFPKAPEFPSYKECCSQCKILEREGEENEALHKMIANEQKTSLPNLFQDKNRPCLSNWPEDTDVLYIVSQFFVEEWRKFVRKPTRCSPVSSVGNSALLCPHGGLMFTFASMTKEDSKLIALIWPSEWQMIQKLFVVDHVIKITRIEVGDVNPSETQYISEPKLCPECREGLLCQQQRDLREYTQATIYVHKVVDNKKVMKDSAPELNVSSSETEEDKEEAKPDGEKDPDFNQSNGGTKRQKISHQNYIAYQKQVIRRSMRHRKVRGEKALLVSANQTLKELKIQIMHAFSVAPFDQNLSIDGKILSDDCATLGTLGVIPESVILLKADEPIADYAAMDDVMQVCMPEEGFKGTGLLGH
Target,log2 ratio of Biotin-Ahx-Ub-VS probe labelling [1],log2 ratio of Biotin-Ahx-Ub-VS probe labelling [2],log2 ratio of Biotin-Ahx-Ub-VS probe labelling [3],log2 ratio of Biotin-Ahx-Ub-VS probe labelling [4],log2 ratio of Biotin-Ahx-Ub-VS probe labelling [5],log2 ratio of Biotin-Ahx-Ub-VS probe labelling [6],log2 ratio of Biotin-Ahx-Ub-VS probe labelling [7],log2 ratio of Biotin-Ahx-Ub-VS probe labelling [8],log2 ratio of Biotin-Ahx-Ub-VS probe labelling [9],log2 ratio of Biotin-Ahx-Ub-VS probe labelling [10],log2 ratio of Biotin-Ahx-Ub-VS probe labelling [11],log2 ratio of Biotin-Ahx-Ub-VS probe labelling [12],log2 ratio of Biotin-Ahx-Ub-VS probe labelling [13],log2 ratio of Biotin-Ahx-Ub-VS probe labelling [14],log2 ratio of Biotin-Ahx-Ub-VS probe labelling [15],log2 ratio of Biotin-Ahx-Ub-VS probe labelling [16],log2 ratio of Biotin-Ahx-Ub-VS probe labelling [17],log2 ratio of Biotin-Ahx-Ub-VS probe labelling [18]
USP9X (UniProt Q93008),-0.0684,-0.269,-0.142,-0.264,-0.347,-0.336,-0.0452,-0.0218,-0.239,-0.36,-0.111,0.0487,-0.264,-0.191,-0.0136,-0.446,-0.734,
USP14 (UniProt P54578),-0.0633,0.0378,-0.306,-0.639,-0.518,-0.00359,-0.188,-0.184,0.051,-0.437,-0.178,-0.0389,-0.0892,0.0427,0.00941,-0.0561,-0.675,-0.411
UniProt O00487,-0.123,-0.134,-0.0855,-0.115,-0.19,-0.0571,0.0118,-0.116,-0.0519,-0.139,0.0936,-0.0818,-0.263,-0.192,-0.162,-0.0244,-0.0223,
USP25 (UniProt Q9UHP3),-0.0734,-0.0952,-0.722,-0.62,-0.368,0.0415,-0.392,-0.444,-0.307,-0.446,-0.133,-0.102,-0.276,-0.149,0.0208,-0.419,-1.21 (active),-0.502
UniProt Q9UGI0,0.11,-0.241,-0.605,-1.13 (active),-0.702,-0.423,-0.555,-0.519,-0.47,-0.661,-0.315,0.214,-0.804,-0.704,0.145,-0.705,-1.16 (active),-0.0131
USP48 (UniProt Q86UV5),-0.00536,-0.0207,-0.24,-0.338,-0.249,-0.456,-0.25,-0.217,-0.179,-0.251,0.0264,-0.519,-0.56,-0.21,-0.0126,-0.405,-0.545,
USP15 (UniProt Q9Y4E8),-0.00677,0.017,-0.0215,-0.269,-0.339,-0.338,-0.104,-0.325,-0.245,-0.374,-0.116,-0.163,-0.364,-0.255,0.0921,-0.327,-0.77,
USP39 (UniProt Q53GS9),-0.169,-0.144,-0.231,-0.11,-0.122,0.248,-0.329,-0.224,0.121,-0.07,0.28,0.0652,-0.079,-0.0869,-0.101,-0.0526,0.19,-0.194
USP5 (UniProt P45974),0.195,0.3,-0.0515,-0.178,0.00747,0.487,-0.18,-0.356,0.0301,-0.648,-0.209,0.18,-0.00567,-0.0477,0.0345,0.0924,-0.784,
ATXN3 (UniProt P54252),-0.0377,0.0273,-0.0841,-0.487,-0.327,-0.303,-0.0822,-0.171,-0.116,-0.268,-0.254,-0.156,-0.305,-0.206,-0.0451,-0.0869,-1.02 (active),
UniProt P51784,-0.051,0.138,0.0474,-0.248,-0.0132,0.0405,-0.202,-0.227,0.0778,-0.209,0.0993,-0.126,-0.072,-0.102,0.104,-0.104,-0.628,
EIF3H (UniProt O15372),-0.185,0.239,-0.385,-0.0794,-0.144,0.0605,0.0219,0.0847,0.0871,0.0591,0.337,0.342,-0.198,-0.00227,0.038,0.206,0.176,-0.0951
USP4 (UniProt Q13107),0.153,0.162,-0.162,-0.204,-0.321,-0.349,-0.155,-0.256,0.0368,-0.309,-0.0374,-0.0039,-0.169,0.0544,0.132,-0.0646,-0.558,
ALG13 (UniProt Q9NP73),0.0397,-0.0404,-1.07,0.242,0.125,-0.757,-0.0979,0.249,0.182,-0.152,-0.305,-0.0228,0.017,0.00528,0.149,-0.6,0.292,
UniProt O00507,0.374,0.0497,-0.0879,-0.429,-0.148,0.12,0.023,0.0709,0.409,-0.563,-0.51,0.333,0.0321,0.0835,0.383,-0.338,-0.568,
UniProt Q8TE49,-0.309,-0.893,-1.99 (active),-0.301,-0.547,-0.46,-0.679,-0.769,-0.452,-0.537,-0.377,-0.312,-1.15 (active),-0.802,-0.46,-0.215,-1.29 (active),
UniProt Q5T2D3,0.0213,-0.301,-0.208,-0.128,-0.269,-0.159,-0.226,-0.0544,-0.17,-0.141,-0.0477,-0.0257,-0.314,-0.239,-0.00242,-0.0389,-0.998,
BAP1 (UniProt Q92560),0.0148,-2.33 (active),-1.53 (active),-0.422,-0.661,-0.252,-2.59 (active),-1.83 (active),-1.05 (active),-1.34 (active),-2.85 (active),-0.0644,-3.06 (active),-1.81 (active),-0.549,-1.81 (active),-2.97 (active),-0.654
